In the supplement of paper PMC12494721:
Structures can show the parent of a compound that is named as a salt.

Assays:
Conditions in all cases: incubation time: 27 h, anaerobic, 37 °C;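 for the amine columns active = adjusted P below 0.05 in both replicates with a change the same way and a mean fold change under 0.8 or over 1.25; inactive = the rest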
[1] = test system: Clostridium sporogenes DSM 1664; assay: growth (OD595) fold change vs plate DMSO controls (fold change (ratio)); higher = more growth
How it was run: (§1)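 Growth is the fold change relative to the median of plate DMSO controls. Readings came from anaerobic mGAM cultures in 96-well plates grown for 27 h at 37 °C and read at 595 nm. They were blank-subtracted, corrected for compound background with 20 µM compound solutions in water, and converted to OD with a calibration factor of 5. Values are means of 2 biological replicates, and fold changes above 1.5 were set to NA.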

Escherichia coli IAI1 [2] = assay: as above
How it was run: as §1

[3] = test system: Klebsiella aerogenes DSM 30053; assay: as above
How it was run: as §1

[4] = test system: Ruminococcus gnavus DSM 108212; assay: as above
How it was run: as §1

[5] = test system: Klebsiella aerogenes DSM 30053; assay: fold change of Histamine concentration vs plate DMSO controls (fold change (ratio)); higher = more amine produced, active = hit call of the paper (significant change in both replicates, either direction)
How it was run: (§2)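 Amine values are fold changes relative to DMSO-only wells on the same plate. They derive from 27 h, 37 °C anaerobic mGAM cultures of four gut bacterial strains in 80 µL wells, dosed at 20 µM final, or 50 µM final for sweeteners. Extraction of the whole culture, LC–triple-quadrupole MS in dynamic MRM mode, external calibration curves and within-batch drift correction were used, with 2 biological replicates averaged.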

[6] = test system: Clostridium sporogenes DSM 1664; assay: fold change of Tryptamine concentration vs plate DMSO controls (fold change (ratio)); higher = more amine produced, active = hit call of the paper (significant change in both replicates, either direction)
How it was run: as §2

[7] = test system: Ruminococcus gnavus DSM 108212; assay: as above
How it was run: as §2

Escherichia coli IAI1 [8] = assay: fold change of Putrescine concentration vs plate DMSO controls (fold change (ratio)); higher = more amine produced, active = hit call of the paper (significant change in both replicates, either direction)
How it was run: as §2

[9] = test system: Klebsiella aerogenes DSM 30053; assay: as above
How it was run: as §2

Escherichia coli IAI1 [10] = assay: fold change of Cadaverine concentration vs plate DMSO controls (fold change (ratio)); higher = more amine produced, active = hit call of the paper (significant change in both replicates, either direction)
How it was run: as §2

[11] = test system: Klebsiella aerogenes DSM 30053; assay: as above
How it was run: as §2

[12] = test system: Ruminococcus gnavus DSM 108212; assay: fold change of 2-Phenylethylamine concentration vs plate DMSO controls (fold change (ratio)); higher = more amine produced, active = hit call of the paper (significant change in both replicates, either direction)
How it was run: as §2

Compound | growth [1] | growth (Escherichia coli IAI1 [2]) | growth [3] | growth [4] | fold change of Histamine concentration [5] | fold change of Tryptamine concentration [6] | fold change of Tryptamine concentration [7] | fold change of Putrescine concentration (Escherichia coli IAI1 [8]) | fold change of Putrescine concentration [9] | fold change of Cadaverine concentration (Escherichia coli IAI1 [10]) | fold change of Cadaverine concentration [11] | fold change of 2-Phenylethylamine concentration [12]
CCCCCOC(=O)Nc1nc(=O)n([C@@H]2O[C@H](C)[C@@H](O)[C@H]2O)cc1F [Capecitabine] (20 µM) | 1.12 | 0.991 | 1.07 | 0.98 | 0.921 (inactive) | 0.982 (inactive) | 1.03 (inactive) | 0.993 (inactive) | 0.99 (inactive) | 1.01 (inactive) | 1 (inactive) | 1.06 (inactive)
COC1=CC(=O)C[C@@H](C)[C@]12Oc1c(Cl)c(OC)cc(OC)c1C2=O [Griseofulvin] (20 µM) | 0.993 | 1.02 | 0.922 | 0.915 | 1.02 (inactive) | 1.03 (inactive) | 0.993 (inactive) | 1.01 (inactive) | 0.989 (inactive) | 1.03 (inactive) | 0.999 (inactive) | 0.98 (inactive)
c1coc(CNc2ncnc3[nH]cnc23)c1 [Kinetin] (20 µM) | 0.818 | 1.05 | 0.962 | 0.855 | 0.974 (inactive) | 0.976 (inactive) | 1.01 (inactive) | 1.08 (inactive) | 1.01 (inactive) | 0.999 (inactive) | 1.01 (inactive) | 1.04 (inactive)
CN1CCN(CCCN2c3ccccc3Sc3ccc(Cl)cc32)CC1 [Prochlorperazine dimaleate] (20 µM) | 1.06 | 1.11 | 1.14 | 0.858 | 0.917 (inactive) | 1.04 (inactive) | 0.87 (inactive) | 0.974 (inactive) | 0.979 (inactive) | 0.971 (inactive) | 1.02 (inactive) | 0.97 (inactive)
Nc1nc(=O)c2nc(CNc3ccc(C(=O)N[C@@H](CCC(=O)O)C(=O)O)cc3)cnc2[nH]1 [Folic acid] (20 µM) | 0.939 | 1.08 | 0.988 | 0.783 | 0.93 (inactive) | 1.04 (inactive) | 0.955 (inactive) | 1.05 (inactive) | 0.997 (inactive) | 0.98 (inactive) | 1.01 (inactive) | 0.928 (inactive)
O=C(O)CSCC(=O)NC1CCSC1=O (centres undefined) [Erdosteine] (20 µM) | 1.04 | 1.07 | 1.03 | 1.04 | 0.984 (inactive) | 0.962 (inactive) | 1.01 (inactive) | 0.971 (inactive) | 1 (inactive) | 0.993 (inactive) | 0.993 (inactive) | 0.988 (inactive)
CCCCOc1ccc(CC(=O)NO)cc1 [Bufexamac] (20 µM) | 0.989 | 0.929 | 0.846 | 1.04 | 1.25 (inactive) | 0.989 (inactive) | 1.02 (inactive) | 0.929 (inactive) | 0.959 (inactive) | 0.965 (inactive) | 0.956 (inactive) | 1.07 (inactive)
CCCCC(CC)CN1CN(CC(CC)CCCC)CC(C)(N)C1 (centres undefined) [Hexetidine] (20 µM) | 1.05 | 1.07 | 1.11 | 1.45 | 0.978 (inactive) | 1.23 (inactive) | 0.898 (inactive) | 1.05 (inactive) | 0.987 (inactive) | 1.04 (inactive) | 1.01 (inactive) | 1.05 (inactive)
COc1ccc(-c2ccc3cc(C(=O)O)ccc3c2)cc1C12CC3CC(CC(C3)C1)C2 [Adapalene] (20 µM) | 0.829 | 1 | 1.04 | 1.18 | 1.02 (inactive) | 0.96 (inactive) | 1.04 (inactive) | 1.02 (inactive) | 1 (inactive) | 1.02 (inactive) | 0.994 (inactive) | 1.06 (inactive)
Cc1nc2n(c(=O)c1CCN1CCC(c3noc4cc(F)ccc34)CC1)CCCC2 [Risperidone] (20 µM) | 1 | 1 | 1 | 1.02 | 1.04 (inactive) | 0.962 (inactive) | 0.931 (inactive) | 1.33 (inactive) | 1.05 (inactive) | 0.952 (inactive) | 1.01 (inactive) | 0.878 (inactive)
CN(C)CCCSC(=N)N [Dimaprit dihydrochloride] (20 µM) | 1.04 | 1.04 | 1.02 | 1.03 | 0.939 (inactive) | 0.955 (inactive) | 1.07 (inactive) | 1 (inactive) | 0.996 (inactive) | 0.998 (inactive) | 0.993 (inactive) | 1.07 (inactive)
Cc1ccc(-c2ncc(Cl)cc2-c2ccc(S(C)(=O)=O)cc2)cn1 [Etoricoxib] (20 µM) | 1.04 | 1.02 | 1.14 | 0.73 | 0.814 (inactive) | 1.16 (inactive) | 1.1 (inactive) | 1.05 (inactive) | 0.959 (inactive) | 0.905 (inactive) | 1.03 (inactive) | 1.19 (inactive)
